High-throughput results: PubChem BioAssay, several laboratories
ADAM10 inh: inhibits human ADAM10 | AID 720582 | recombinant ADAM10, EDANS/DABCYL FRET peptide cleavage, 3 h | 0.62% of 370,000 active | inhibition, % at 7 µM;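 active means inhibition above a per-campaign cutoff equal to the mean of compounds falling between control-based bounds plus 3 SD, cut at about 20% in these data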;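 further: 0% = DMSO wells while the 100% control is not disclosed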
Target sequence (O14672 214-748 limits assumed): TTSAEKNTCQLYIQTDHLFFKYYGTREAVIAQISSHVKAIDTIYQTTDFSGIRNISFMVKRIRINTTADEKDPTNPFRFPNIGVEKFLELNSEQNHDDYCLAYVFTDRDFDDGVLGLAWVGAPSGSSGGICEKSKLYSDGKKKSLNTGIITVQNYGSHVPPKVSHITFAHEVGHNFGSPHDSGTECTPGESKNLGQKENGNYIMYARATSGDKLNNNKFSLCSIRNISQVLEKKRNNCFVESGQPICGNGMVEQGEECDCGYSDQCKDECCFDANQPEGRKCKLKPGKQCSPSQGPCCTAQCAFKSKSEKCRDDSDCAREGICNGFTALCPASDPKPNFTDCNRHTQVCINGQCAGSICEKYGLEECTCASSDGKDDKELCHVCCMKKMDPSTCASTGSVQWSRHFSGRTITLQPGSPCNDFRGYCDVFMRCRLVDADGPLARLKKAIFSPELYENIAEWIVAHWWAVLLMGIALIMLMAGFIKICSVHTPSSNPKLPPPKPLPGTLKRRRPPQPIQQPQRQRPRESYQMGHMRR
KLK7 zymogen act: proKLK7 (human) activation, primary screen. 0.9% of 370,000 active. purified proKLK7, EDANS-DABCYL substrate fluorescence; 100% is mature enzyme control, 0% vehicle. P49862. activation, % at 7 µM;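 active means activation above the mean of all tested compounds plus 3 SD, computed per campaign excluding outliers beyond control limits, cut at about 13% in these data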
NR3A LBD binder: modulates the human NR3A ligand-binding domain | 2.5% of 340,000 active | NR3A LBD differential scanning fluorimetry, Tm shift; 0% = protein alone, 100% = glycine-bound protein | Tm shift relative to glycine control, % at 25 µM;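 active means melting temperature shift of at least 10% of the positive control shift, at one fixed dose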
ADAM17 inh: inhibitors of human ADAM17; P78536; recombinant ADAM17, EDANS/DABCYL FRET peptide cleavage; inhibition, % at 6.95 µM; 0.83% of 370,000 active;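 active means inhibition above the mean of compounds lying between control limits plus 3 SD, set per campaign, cut at about 8.5% in these data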;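 further: 0% = DMSO-only wells as the low control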
FAS-TE inh: inhibitors of human fatty acid synthase thioesterase domain; recombinant FAS-TE, OMFH fluorogenic substrate, fluorescence endpoint; inhibition, % at 15 µM; 0.67% of 360,000 active;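 active means compounds whose normalised, plate-corrected inhibition of enzyme fluorescence in the single-dose primary screen is 50% or more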;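 further: 0% = DMSO with enzyme and 100% = substrate without enzyme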
ADAM10 ctr: counter-screen for ADAM17 exosite inhibitors: inhibitors of human ADAM10 | shares compounds with ADAM17 inh | recombinant ADAM10, EDANS/DABCYL FRET peptide cleavage, 3 h | 47% of 2,900 active | AID 743256 | inhibition, % at 6.95 µM;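 active means mean inhibition over the triplicate runs exceeds the activity threshold set in the earlier primary screen, cut at about 20% in these data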;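 further: 0% = DMSO wells and 100% = marimastat wells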
ADAM17 confirm: human ADAM17 inhibition, confirmation. recombinant ADAM17, EDANS/DABCYL QFRET peptide cleavage. inhibition, % at 6.95 µM. shares compounds with ADAM17 inh. 65% of 2,900 active;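 active means mean inhibition across replicates above the hit cutoff set in the primary screen, cut at about 8.5% in these data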;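 further: 0% = DMSO wells and 100% = marimastat wells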
Numbers without * were called inactive. The list is not random: actives were taken first. Their share in the collection is about 4.6%.

CCOc1ccc(NC(=O)CN(C)C(=O)C2CC2C)cc1OCC (stereo not given) was read as ADAM10 inh -1, KLK7 zymogen act 1, NR3A LBD binder -1, ADAM17 inh -2 and FAS-TE inh -6.
O=C(CN1CCN(c2cccc(C(F)(F)F)c2)CC1)Nc1cccc(C(F)(F)F)c1 was read as ADAM10 inh 13, KLK7 zymogen act 0, NR3A LBD binder 0, ADAM17 inh 8.8*, FAS-TE inh 27, ADAM10 ctr 24* and ADAM17 confirm 12*.
`COC(=O)C1CN(Cc2ccccc2)CCS(=O)(=O)N1Cc1ccccc1F` (stereo not given) gave ADAM10 inh 2, KLK7 zymogen act 0 and ADAM17 inh -1.
Screening CC1CCCCN1S(=O)(=O)c1ccc(S(=O)(=O)N(Cc2ccccc2)Cc2ccco2)cc1 (stereo not given) returned ADAM10 inh 15, KLK7 zymogen act 0, NR3A LBD binder 2, ADAM17 inh 16*, FAS-TE inh 31, ADAM10 ctr 20* and ADAM17 confirm 12*.
`COc1cccc(CNC(=O)[C@H]2CCCN2C(=O)C2CCCN2C(=O)c2ccc(OC)c(F)c2)c1` (stereo not given in full) gave ADAM10 inh -14, KLK7 zymogen act 0 and ADAM17 inh -4.
`Cc1cc(S(=O)(=O)NCc2ccccc2)ccc1OCC(=O)Nc1cccc([N+](=O)[O-])c1` gave ADAM10 inh 18, KLK7 zymogen act 0, NR3A LBD binder 11*, ADAM17 inh 8.7*, FAS-TE inh 37, ADAM10 ctr 35* and ADAM17 confirm 22*.
CCOC(=O)c1c(C)[nH]c(C)c1S(=O)(=O)NCCc1sccc1C was read as ADAM10 inh 6, KLK7 zymogen act 0, NR3A LBD binder -1, ADAM17 inh 9.0*, FAS-TE inh -1, ADAM10 ctr 4 and ADAM17 confirm 7.
COC(=O)[C@@]12C[C@@H](CC(=O)NCc3cccc4ccccc34)C(=O)N(Cc3ccc4c(c3)OCO4)C1=CCC(C)(C)C2 was read as ADAM10 inh 18, KLK7 zymogen act 0, ADAM17 inh 8.9*, ADAM10 ctr 20* and ADAM17 confirm 12*.
For O=C(OC1CCCCC1)c1ccc(NC(=O)c2ccco2)cc1 the results were ADAM10 inh 19, KLK7 zymogen act 1, NR3A LBD binder -2, ADAM17 inh 12*, FAS-TE inh 17, ADAM10 ctr 21* and ADAM17 confirm 12*.
`Cc1ccc(NC(=O)c2ccc3c(c2)OCCO3)cc1S(=O)(=O)Nc1cccc(Cl)c1` gave ADAM10 inh 16, KLK7 zymogen act 0, NR3A LBD binder 9, ADAM17 inh 9.8*, FAS-TE inh 27, ADAM10 ctr 21* and ADAM17 confirm 11*.
Screening CCCCCC(=O)N1C[C@@H](n2cc(-c3ccc(F)cc3)nn2)[C@H](O)C[C@@H]1c1ccc(Cl)cc1 returned ADAM10 inh 15, KLK7 zymogen act 0, ADAM17 inh 11*, FAS-TE inh 47, ADAM10 ctr 29* and ADAM17 confirm 17*.
Screening CC[C@]12c3[nH]c4cc(-c5ccco5)ccc4c3CCN1C(=O)[C@@H](CC(=O)NCC13CC4CC(CC(C4)C1)C3)C[C@@H]2C(=O)N1CCN(C(=O)C2CC2)CC1 returned ADAM10 inh -315, KLK7 zymogen act -13, NR3A LBD binder -1, ADAM17 inh -85 and FAS-TE inh 25.
Screening CCn1c(=O)n(CC(=O)N2CCN(C(C)=O)CC2)c(=O)c2ccccc21 returned ADAM10 inh -12, KLK7 zymogen act 0 and ADAM17 inh -5.
Screening COC(=O)C1=C(C)N(Cc2cccc(C(F)(F)F)c2)C(=NCc2ccc3c(c2)OCO3)NC1CCc1ccccc1 (stereo not given) returned ADAM10 inh -14, KLK7 zymogen act 0 and ADAM17 inh -2.
CC(C)c1ccc(NC(=O)C2CCCN(S(=O)(=O)c3ccc4c(c3)C(C)(C)C(=O)N4C)C2)cc1 (stereo not given) was read as ADAM10 inh 19, KLK7 zymogen act 1, NR3A LBD binder -6, ADAM17 inh 9.6*, FAS-TE inh 19, ADAM10 ctr 13 and ADAM17 confirm 8.8*.
`O=C(CSc1nnc(COc2cccc3ccccc23)o1)N1c2ccccc2CCc2ccccc21` gave ADAM10 inh 9, KLK7 zymogen act 0, NR3A LBD binder 1, ADAM17 inh 8.9*, FAS-TE inh 27, ADAM10 ctr 12 and ADAM17 confirm 8.
`COc1ccccc1CN1C(=O)[C@@H]2Cc3c([nH]c4ccccc34)C(C)(C)N2C1=O` gave ADAM10 inh 1, KLK7 zymogen act 1, NR3A LBD binder -5, ADAM17 inh 3 and FAS-TE inh 19.
`Cc1ccc(NC(=O)C2CCCN2S(=O)(=O)c2cccnc2)cc1C` (stereo not given) gave ADAM10 inh -3, KLK7 zymogen act 0 and ADAM17 inh -1.
Screening CSc1ccccc1NC(=O)Nc1cccc(Cl)c1 returned ADAM10 inh 14, KLK7 zymogen act 0, NR3A LBD binder 10*, ADAM17 inh 9.7*, FAS-TE inh 19, ADAM10 ctr 15 and ADAM17 confirm 10*.
For CCCOc1ccc(F)cc1-c1cc(C(=O)NCc2cccc(C(F)(F)F)c2)[nH]n1 the results were ADAM10 inh 15, KLK7 zymogen act 0, ADAM17 inh 9.7*, FAS-TE inh 20, ADAM10 ctr 22* and ADAM17 confirm 15*.
COc1ccc(NC(=O)CNC(=O)c2cccs2)cc1Cl was read as ADAM10 inh -3, KLK7 zymogen act 0, NR3A LBD binder 0, ADAM17 inh -5 and FAS-TE inh -1.
`CC(=O)Nc1ccc2c(c1)[nH]c(=O)c1ccccc12` gave ADAM10 inh -491, KLK7 zymogen act 5, NR3A LBD binder 0, ADAM17 inh -127 and FAS-TE inh -3.
`O=C(COC(=O)c1ccc(O)cc1O)NC12CC3CC(CC(C3)C1)C2` gave ADAM10 inh 3, KLK7 zymogen act 0, NR3A LBD binder -8, ADAM17 inh -1 and FAS-TE inh 7.
For Cc1cccc(NC(=O)C2(c3ccc([N+](=O)[O-])cc3)CCCC2)c1 the results were ADAM10 inh -4, KLK7 zymogen act 0, NR3A LBD binder -10, ADAM17 inh 9.3*, FAS-TE inh 28, ADAM10 ctr 10 and ADAM17 confirm 7.
